Reference: PubChem BioAssay AID1159580 (chemical genetic matrix, 2015)
Several values for one entry are separate records, joined by “and”; a condition that tells them apart may be missing. Equal values may be shown once. The campaign covered roughly 5,500 compounds. About 2,000 (36%) were called active. Not shown: some 18% with an inconclusive outcome. Cut-off read from the data, not from the text of the source: active = normalized growth mostly below about 0.91 (no sharp cut-off); inconclusive = no clear call, values can overlap the other calls; inactive = mostly above about 0.92. Some of the results follow.

Test: chemical genetic growth profiling, strain panel (AID 1159580);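 note: tested at 20 µM; growth read once vehicle control cultures reached saturation at 30 °C; 1 = growth at the plate median or of vehicle wells; lower values mean less growth of the strain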
Details: S. cerevisiae deletion strains, growth OD

Measured: normalized growth

COc1ccc(CN(CCN(C)C)c2ccccn2)cc1
inactive: locus YAL013W, strain DEP1, stronger effect = lower value 0.971 | locus YAL021C, strain ccr4, stronger effect = lower value 1.01 | locus YAL026C, strain drs2, stronger effect = lower value 1.03 | locus YAL030W, strain snc1, stronger effect = lower value 0.999 | locus YAL040C, strain CLN3, stronger effect = lower value 0.955 | locus YBL061C, strain skt5, stronger effect = lower value 1.01 | locus YBR009C, strain hhf1, stronger effect = lower value 0.986 | locus YBR021W, strain FUR4, stronger effect = lower value 0.995 | locus YBR023C, strain chs3, stronger effect = lower value 1.03 | locus YBR171W, strain sec66, stronger effect = lower value 1.02 | locus YBR229C, strain ROT2, stronger effect = lower value 0.991 | locus YBR231C, strain swc5, stronger effect = lower value 1.02 | locus YBR279W, strain paf1, stronger effect = lower value 1.01 | locus YCL011C, strain gbp2, stronger effect = lower value 1.03 | locus YCL016C, strain dcc1, stronger effect = lower value 1.03 | locus YCL029C, strain bik1, stronger effect = lower value 0.989 | locus YCL061C, strain MRC1 (second series), stronger effect = lower value 0.986 | locus YCL069W, strain vba3, stronger effect = lower value 1.01 | locus YCR088W, strain abp1, stronger effect = lower value 1.02 | locus YDL005C, strain med2, stronger effect = lower value 1.03 | locus YDL035C, strain GPR1, stronger effect = lower value 0.996 | locus YDL040C, strain nat1, stronger effect = lower value 1.01 | locus YDL074C, strain BRE1, stronger effect = lower value 1.01 | locus YDL101C, strain DUN1, stronger effect = lower value 0.993 | locus YDL134C, strain PPH21, stronger effect = lower value 0.995 | locus YDL185W, strain tfp1, stronger effect = lower value 0.951 | locus YDL192W, strain arf1, stronger effect = lower value 0.978 | locus YDR001C, strain nth1, stronger effect = lower value 1.01 | locus YDR069C, strain doa4, stronger effect = lower value 1.01 | locus YDR101C, strain arx1, stronger effect = lower value 0.982 | locus YDR137W, strain rgp1, stronger effect = lower value 1.04 | locus YDR150W, strain NUM1, stronger effect = lower value 1.02 | locus YDR159W, strain sac3, stronger effect = lower value 0.992 | locus YDR162C, strain NBP2, stronger effect = lower value 0.992 | locus YDR195W, strain ref2 0.966 | locus YDR297W, strain sur2, stronger effect = lower value 1.01 | locus YDR318W, strain mcm21, stronger effect = lower value 0.989 | locus YDR334W, strain swr1, stronger effect = lower value 1 | locus YDR335W, strain msn5, stronger effect = lower value 1.03 | locus YDR363W, strain ESC2, stronger effect = lower value 1 | locus YDR388W, stronger effect = lower value 0.998 | locus YDR392W, strain spt3, stronger effect = lower value 1.04 | locus YDR502C, strain sam2, stronger effect = lower value 0.979 | locus YEL003W, strain gim4, stronger effect = lower value 1.02 | locus YEL037C, strain rad23, stronger effect = lower value 1.01 | locus YEL061C, strain CIN8 (second series), stronger effect = lower value 1.02 | locus YEL061C, strain CIN8, stronger effect = lower value 0.999 | locus YER002W, strain NOP16, stronger effect = lower value 1 | locus YER015W, strain faa2, stronger effect = lower value 1.03 | locus YER016W, strain bim1, stronger effect = lower value 1.02 | locus YER110C, stronger effect = lower value 0.968 | locus YER111C, strain swi4, stronger effect = lower value 1.01 | locus YER155C, strain BEM2 (second series), stronger effect = lower value 1.02 | locus YER155C, strain BEM2, stronger effect = lower value 0.983 | locus YER167W, strain BCK2, stronger effect = lower value 1 | locus YFR010W, strain ubp6, stronger effect = lower value 1 | locus YGL078C, strain dbp3, stronger effect = lower value 0.998 | locus YGL086W, strain mad1, stronger effect = lower value 0.988 | locus YGL167C, strain pmr1, stronger effect = lower value 1.02 | locus YGL173C, strain kem1, stronger effect = lower value 1.02 | locus YGL227W, strain vid30, stronger effect = lower value 1.01 | locus YGL240W, strain doc1, stronger effect = lower value 0.991 | locus YGL248W, strain PDE1, stronger effect = lower value 0.999 | locus YGL253W, strain hxk2, stronger effect = lower value 1.03 | locus YGR078C, strain PAC10, stronger effect = lower value 0.983 | locus YGR135W, strain pre9, stronger effect = lower value 0.988 | locus YGR229C, strain SMI1, stronger effect = lower value 1.01 | locus YGR252W, strain gcn5, stronger effect = lower value 1.12 | locus YHR013C, strain ard1, stronger effect = lower value 1.08 | locus YHR027C, strain rpn1, stronger effect = lower value 1.02 | locus YHR030C, strain SLT2, stronger effect = lower value 0.992 and 1.05 | locus YHR079C, strain IRE1 (second series), stronger effect = lower value 0.987 | locus YHR079C, strain IRE1, stronger effect = lower value 1.06 | locus YHR094C, strain hxt1, stronger effect = lower value 0.981 | locus YHR129C, strain ARP1, stronger effect = lower value 1 | locus YHR142W, strain chs7, stronger effect = lower value 1.05 | locus YHR200W, strain rpn10, stronger effect = lower value 0.993 | locus YIL066C, strain RNR3, stronger effect = lower value 0.995 | locus YIL073C, strain SPO22, stronger effect = lower value 0.916 | locus YIL125W, strain kgd1, stronger effect = lower value 0.973 | locus YIR030C, strain dcg1, stronger effect = lower value 0.99 | locus YJL092W, strain hpr5, stronger effect = lower value 1.02 | locus YJL095W, strain BCK1 (second series), stronger effect = lower value 1 | locus YJL095W, strain BCK1, stronger effect = lower value 1.01 and 1.03 | locus YJL115W, strain asf1, stronger effect = lower value 1.02 | locus YJL129C, strain trk1, stronger effect = lower value 1.03 | locus YJL134W, strain LCB3, stronger effect = lower value 0.989 | locus YJL154C, strain vps35, stronger effect = lower value 1.02 | locus YJL164C, strain tpk1, stronger effect = lower value 1.02 | locus YJL166W, strain qcr8, stronger effect = lower value 1.01 | locus YJL168C, strain set2, stronger effect = lower value 0.993 | locus YJL187C, strain SWE1 (second series), stronger effect = lower value 0.985 | locus YJR043C, strain POL32, stronger effect = lower value 1.01
